Laboratory results reported in PubChem BioAssay (NCI).
Values joined by “and” are separate entries in the source; they are usually repeats but may differ in a detail not shown here. Identical values can stand only once. Compounds without any hit were thinned out: in the full panel of roughly 83,000, 20% have a hit.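 Treatment: one concentration, 48 hours, 96-well format. Scoring: percent growth, with anything below 10 considered active.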 Active and inactive are the calls of the source.

Key:
Assay in all cases: NCI-60 one-dose screen, 48 h (100 = growth as untreated, 0 = no growth, -100 = all killed)
HCT-15 colon = system: HCT-15 colon
HT29 colon = conditions: 10 µM unless noted
SNB-75 CNS = conditions: 10 µM unless noted
SNB-19 CNS = system: SNB-19 CNS
U251 CNS = system: U251 CNS
PC-3 prostate = system: PC-3 prostate
SK-MEL-5 melanoma = system: SK-MEL-5 melanoma
UACC-62 melanoma = system: UACC-62 melanoma
LOX IMVI melanoma = system: LOX IMVI melanoma
SK-MEL-28 melanoma = system: SK-MEL-28 melanoma

Measured: growth

COc1cc(Cl)ccc1C
inactive: HCT-15 colon; 10 µM unless noted 14.3% | HT29 colon 27.1% | SNB-75 CNS 110% | SNB-19 CNS; 10 µM unless noted 79% | U251 CNS; 10 µM unless noted 78% | PC-3 prostate; 10 µM unless noted 74.1% | SK-MEL-5 melanoma; 10 µM unless noted 96.3% | UACC-62 melanoma; 10 µM unless noted 66.4% | LOX IMVI melanoma; 10 µM unless noted 77.1% | SK-MEL-28 melanoma; 10 µM unless noted 112%

S=c1nc[nH]c2nc[nH]c12
active: LOX IMVI melanoma; 10 µM 9.56% | LOX IMVI melanoma; 50 µM 6.96%
inactive: HCT-15 colon; 10 µM 39.1% | HCT-15 colon; 50 µM 15.6% | SNB-19 CNS; 10 µM 96.3% | SNB-19 CNS; 50 µM 91.6% | U251 CNS; 10 µM 51.5% | U251 CNS; 50 µM 36.8% | PC-3 prostate; 10 µM 53.5% | PC-3 prostate; 50 µM 43.2% | SK-MEL-5 melanoma; 10 µM 61.8% | SK-MEL-5 melanoma; 50 µM 12.8% | UACC-62 melanoma; 10 µM 15.8% | UACC-62 melanoma; 50 µM 19.8% | SK-MEL-28 melanoma; 10 µM 114% | SK-MEL-28 melanoma; 50 µM 75.6%
15.6% (inactive) and 1.72% (active): UACC-62 melanoma; 750 µM

CNc1ccc(O)cc1
inactive: HCT-15 colon; 10 µM unless noted 103% and 102% | HT29 colon 114% and 113% | SNB-75 CNS 84.1% and 66.5% | SNB-19 CNS; 10 µM unless noted 102% and 98.3% | U251 CNS; 10 µM unless noted 101% and 99.3% | PC-3 prostate; 10 µM unless noted 102% and 100% | SK-MEL-5 melanoma; 10 µM unless noted 98.2% and 112% | UACC-62 melanoma; 10 µM unless noted 108% and 89.3% | LOX IMVI melanoma; 10 µM unless noted 101% and 93.9% | SK-MEL-28 melanoma; 10 µM unless noted 114% and 137%

Nc1nc(=S)c2[nH]cnc2[nH]1
inactive: HCT-15 colon; 10 µM unless noted 13% and 12.5% | SNB-75 CNS 29.1% and 26.5% | SNB-19 CNS; 10 µM unless noted 98.2% and 102% | U251 CNS; 10 µM unless noted 47.2% and 51% | PC-3 prostate; 10 µM unless noted 33.2% and 32.1% | SK-MEL-28 melanoma; 10 µM unless noted 29%
active: HT29 colon 9.45% and 8.24% | SK-MEL-5 melanoma; 10 µM unless noted -2% and -29% | UACC-62 melanoma; 10 µM -21.9% | UACC-62 melanoma; 250 µM -67.7% and -100% | LOX IMVI melanoma; 10 µM unless noted 8.31% and 5.43%

O=c1[nH]c(=S)[nH]n1C(=S)n1[nH]c(=S)[nH]c1=O
inactive: HCT-15 colon; 10 µM unless noted 112% | HT29 colon 106% | SNB-75 CNS 92% | SNB-19 CNS; 10 µM unless noted 99.9% | U251 CNS; 10 µM unless noted 93.6% | PC-3 prostate; 10 µM unless noted 83.3% | SK-MEL-5 melanoma; 10 µM unless noted 93% | UACC-62 melanoma; 10 µM unless noted 94.4% | LOX IMVI melanoma; 10 µM unless noted 95.6% | SK-MEL-28 melanoma; 10 µM unless noted 114%

CCCCNC(=O)c1ccccc1C
inactive: HCT-15 colon; 10 µM unless noted 93.4% | HT29 colon 102% | SNB-75 CNS 99% | SNB-19 CNS; 10 µM unless noted 98.2% | U251 CNS; 10 µM unless noted 99.3% | PC-3 prostate; 10 µM unless noted 88.2% | SK-MEL-5 melanoma; 10 µM unless noted 93.3% | UACC-62 melanoma; 10 µM unless noted 101% | LOX IMVI melanoma; 10 µM unless noted 96.9% | SK-MEL-28 melanoma; 10 µM unless noted 101%

CCOC(=O)CN1CCC(C(=O)OCC)CC1
inactive: HCT-15 colon; 10 µM unless noted 125% | HT29 colon 104% | SNB-75 CNS 106% | SNB-19 CNS; 10 µM unless noted 110% | U251 CNS; 10 µM unless noted 107% | PC-3 prostate; 10 µM unless noted 88.8% | SK-MEL-5 melanoma; 10 µM unless noted 103% | UACC-62 melanoma; 10 µM unless noted 94.6% | LOX IMVI melanoma; 10 µM unless noted 99.3% | SK-MEL-28 melanoma; 10 µM unless noted 108%

NC(=O)Cc1nc(O)cc(=O)[nH]1
inactive: HCT-15 colon; 10 µM unless noted 96.9% | HT29 colon 93.2% | SNB-75 CNS 88.1% | SNB-19 CNS; 10 µM unless noted 96.9% | U251 CNS; 10 µM unless noted 89.4% | PC-3 prostate; 10 µM unless noted 76.2% | SK-MEL-5 melanoma; 10 µM unless noted 104% | UACC-62 melanoma; 10 µM unless noted 98% | LOX IMVI melanoma; 10 µM unless noted 105% | SK-MEL-28 melanoma; 10 µM unless noted 113%

O=C(c1ccccc1)C1(Br)CCCCC1
inactive: HCT-15 colon; 10 µM unless noted 99.1% | HT29 colon 120% | SNB-75 CNS 95.2% | SNB-19 CNS; 10 µM unless noted 92% | U251 CNS; 10 µM unless noted 95.6% | PC-3 prostate; 10 µM unless noted 99.2% | SK-MEL-5 melanoma; 10 µM unless noted 95.7% | UACC-62 melanoma; 10 µM unless noted 90.5% | LOX IMVI melanoma; 10 µM unless noted 86.7% | SK-MEL-28 melanoma; 10 µM unless noted 101%

COc1cc2oc3cc(=O)cc4oc(-c5ccccc5)cc(c2c2c1CCC(c1ccccc1)O2)c43 (centres undefined)
inactive: HCT-15 colon; 10 µM unless noted 62.8% | HT29 colon 71.9% | SNB-75 CNS 68.2% | SNB-19 CNS; 10 µM unless noted 98.9% | U251 CNS; 10 µM unless noted 87.3% | PC-3 prostate; 10 µM unless noted 58.9% | SK-MEL-5 melanoma; 10 µM unless noted 78% | UACC-62 melanoma; 10 µM 73.5% | UACC-62 melanoma; 100 µM 53% and 10.4% | LOX IMVI melanoma; 10 µM unless noted 56.7% | SK-MEL-28 melanoma; 10 µM unless noted 90.1%
